Compounds with a hit are over-represented: about 2.3% of the library has one in this group of screens.
M1 PAM parental – nonselective activator or artifact in parental CHO-K1 calcium assay. ATP EC20, Fluo-8 calcium fluorescence; 0% at ATP EC20, 100% at ATP max. activation, % at 3 µM. 0.02% of 360,000 active. AID 602247;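 active = activation above the run cutoff, the mean activation of all test compounds plus 3 SD, cut at about 40% in these data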;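 note: peak over basal fluorescence ratio in a 140 s read after ATP addition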
CHRM1 antagonist – antagonists of human M1 muscarinic receptor; 1.3% of 360,000 active; CHO-K1 hM1, Fluo-8 calcium fluorescence, ACh EC80 antagonist; inhibition, % at 3 µM;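 active = percent inhibition above its own plate's cutoff, namely the mean of that plate's compound wells plus 3 SD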;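 note: peak over basal fluorescence ratio during 140 s after agonist addition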
Target sequence (P11229 whole entry, looked up): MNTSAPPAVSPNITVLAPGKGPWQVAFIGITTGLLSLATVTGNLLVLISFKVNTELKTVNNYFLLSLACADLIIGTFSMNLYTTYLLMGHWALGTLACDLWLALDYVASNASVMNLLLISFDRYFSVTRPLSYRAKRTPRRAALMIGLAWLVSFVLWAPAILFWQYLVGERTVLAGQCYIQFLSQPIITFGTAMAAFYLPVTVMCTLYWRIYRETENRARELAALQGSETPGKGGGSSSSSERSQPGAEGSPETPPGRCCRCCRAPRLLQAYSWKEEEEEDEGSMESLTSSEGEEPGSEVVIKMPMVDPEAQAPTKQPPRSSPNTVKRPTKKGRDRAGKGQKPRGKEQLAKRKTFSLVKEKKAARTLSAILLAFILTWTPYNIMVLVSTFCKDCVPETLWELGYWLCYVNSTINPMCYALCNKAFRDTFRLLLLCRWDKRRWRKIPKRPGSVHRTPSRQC
CHO-K1 Ca ag – counter-screen for M1 agonists: effect in parental CHO-K1 cells; 0.48% of 360,000 active; Fluo-8 calcium fluorescence; scaled to maximal ATP response, vehicle zero; AID 602248; activation, % at 3 µM; in the data active = activation above about 15%;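 note: untransfected CHO-K1 host cells lacking M1 receptor as counterscreen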
M1 ag – human M1 muscarinic receptor agonism. P11229. activation, % at 3 µM. 0.33% of 360,000 active. CHO-K1 hM1, Fluo-8 calcium fluorescence, agonist mode; 0% DMSO, 100% acetylcholine EC100. AID 588814;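 active = activation above the run's mean compound activation plus 3 SD, cut at about 16% in these data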;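 note: peak over basal fluorescence ratio within a 140 s kinetic read after compound addition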
CHO-K1 Ca antag – M1 antagonist counterscreen hit in parental CHO-K1 cells; ATP-induced calcium, Fluo-8 fluorescence; inhibition, % at 3 µM; 0.6% of 360,000 active; AID 602250;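 active = inhibition above a per-plate cutoff, the plate's mean sample inhibition plus 3 SD, cut at about 24% in these data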
M1 PAM – positive allosteric modulators of human M1 muscarinic receptor | P11229 | CHO-K1 hM1, Fluo-8 calcium fluorescence, ACh EC20; 0% = ACh EC20, 100% = maximal ACh | activation, % at 3 µM | 0.088% of 360,000 active | AID 588819; in the data active = activation above about 19%, passing the limit was not always enough
Numbers stand for hits; i = inactive; nt = not tested or not shown; ! = not active in a repeat.

SMILES	M1 PAM parental	CHRM1 antagonist	CHO-K1 Ca ag	M1 ag	CHO-K1 Ca antag	M1 PAM
COc1ccc2c(-c3ccc(S(N)(=O)=O)cc3)c(-c3ccc(S(C)(=O)=O)cc3)sc2c1	i	i	i	i	i	i
NC(=O)CC(NC(=O)Cc1ccc(Br)cc1)c1ccc(NC2CCN(Cc3ccccc3)CC2)c([N+](=O)[O-])c1 (stereo not given)	i	43	i	i	i	i
O=C(Nc1ccccn1)c1ccc2c(c1)S(=O)(=O)c1ccccc1C2=O	i	i	i	i	i	i
CC1CCN(CC(=O)N2c3ccccc3CCc3ccccc32)CC1	i	72.2	i	i	i	i
CCN(CC)CCNC(=O)c1ccc2c(=O)n(C3CCCC3)c(=S)[nH]c2c1	i	56.6	i	i	i	i
COCCN1C(=O)/C(=C/c2ccc(N3CCCC3)cc2C)SC1=S	i	31.2	i	i	i	i
Cc1nc2ccccc2c(C)c1CC(=O)N(C)CC(=O)Nc1cccc(F)c1	i	i	i	i	i	i
C[C@H](CO)N1C[C@H](C)[C@@H](CN(C)S(=O)(=O)c2ccccc2)Oc2ccc(NC(=O)Nc3ccc(C(F)(F)F)cc3)cc2C1=O	i	i	i	i	i	i
NC(=O)N1CCN(CCCN2c3ccccc3Sc3cc(Cl)ccc32)CC1	i	i	i	i	i	i
CCOc1ccc(CCNC(=O)COC(=O)c2cccc(N(C)C)c2)cc1OCC	i	i	i	i	i	i
Cc1ccc(NS(=O)(=O)c2ccc(-n3cccn3)cc2)cc1Cl	i	i	i	i	i	i
COC(=O)c1cc(C(=O)OCC(=O)c2ccc[nH]2)cc([N+](=O)[O-])c1	i	i	i	i	i	i
OCC[C@@H]1C[C@H](O)[C@@H](O)[C@]2(OCc3ccc(CO)cc32)O1	i	i	i	i	i	i
O=C(O)CCCC(=O)Nc1ccn(-c2ccccc2)n1	i	i	i	i	i	i
CCc1ccc(C(C)NC(=S)NCc2ccc(F)cc2)cc1 (stereo not given)	i	40.3	i	i	i	i
CC[N+](C)(CC)CCOC(=O)C1c2ccccc2Oc2ccccc21	i	97	i	i	i	i
Cc1cc(NC(=O)CSc2nc(=O)n(CCCN(C)C)c3c2CCCC3)no1	i	i	i	i	i	i
O=C(NC1CCCCC1)Sc1ccc(Cl)cc1	i	i	i	i	23.8	i
COc1ccc(C(=O)NC(=S)NNC(=O)c2ccccc2C)cc1	i	i	85	85	24	i
CCN(CC)CCC#CC(O)(c1ccccc1)C1CCCCC1 (stereo not given)	i	98.8	i	i	i	i
COc1ccc(NC(=S)N2CCNC(=O)C2CC(=O)Nc2cccc(Cl)c2C)cc1 (stereo not given)	i	i	i	i	i	i
COc1ccccc1/C=C/C(=O)NNC(=O)c1cccs1	i	i	i	i	i	i
C=C[C@H]1CN2CC[C@H]1C[C@@H]2[C@@H](O)c1ccnc2ccc(OC)cc12	i	i	i	i	25!	i
COc1cc(CNS(=O)(=O)c2ccc3c(c2)CC(C)N3C(C)=O)cc(OC)c1OC (stereo not given)	i	i	i	i	i	i
O=C(NCc1ccccc1)C(c1ccccc1)N(Cc1ccc2c(c1)OCO2)C(=O)Cc1cccs1 (stereo not given)	i	44.9	i	i	i	i
SMILES	M1 PAM parental	CHRM1 antagonist	CHO-K1 Ca ag	M1 ag	CHO-K1 Ca antag	M1 PAM
CN(CCc1cn[nH]c1)Cc1nc(C(c2ccccc2)c2ccccc2)no1	i	i	i	i	i	i
COc1ccc(C(C2C(=O)CC(C)(C)CC2=O)C2C(=O)CC(C)(C)CC2=O)cc1	i	i	19.3	i	i	i
O=C(Nc1ccccn1)c1cccs1	i	i	i	i	i	i
O=C(NNc1ccnc2cc(Cl)ccc12)C1CCCCC1	i	32	i	i	i	i
CCOC(=O)c1[nH]c(C)c(CN(C(C)=O)c2ccc(OCC)cc2)c1C	i	26	i	i	i	i
CC1(C)Cc2c(sc3nc[nH]c(=O)c23)CO1	i	i	i	i	26	i
Cn1cc(Br)c(NS(=O)(=O)c2ccc(Cl)s2)n1	i	i	i	i	i	i
COc1cccc(/C=C2\SC(=S)N(CCCC(=O)N3CCCCC3CCO)C2=O)c1 (stereo not given)	i	i	15.3	i	i	i
O=c1c2ccccc2oc2cc(-c3ccc(CN4CCOCC4)cc3)ccc12	i	i	i	i	i	i
COC(=O)c1ccc(OC(=O)CCc2cc(OC)c(OC)c(OC)c2)cc1	i	i	16.2	i	i	i
Cc1nc2ccc(S(=O)(=O)NCC(=O)NCCc3ccc(Cl)cc3)cc2s1	i	i	i	i	i	i
N#Cc1ccc(CN2CCN(C(=O)CNC(=O)Cc3cccc4ccccc34)CC2)cc1	i	i	i	23	i	i
COc1ccc(CCNC(=O)c2ccc(CS(=O)(=O)c3ccc(C)cc3)o2)cc1OC	i	i	i	i	i	i
COc1ccc2occ(C(=O)c3coc4ccc(O)c(CN(C)C)c34)c2c1	i	20	i	i	i	i
CC(C)C[C@@H]1CN=C(N)N1C[C@@H]1CCCN1C[C@@H](C(C)C)N1C[C@@H](Cc2ccccc2)N(CCCC2CCCC2)C1=N	i	i	i	i	i	i
COc1ccc(-n2nnnc2C(c2cccs2)N2CCN(C/C=C/c3ccccc3)CC2)cc1 (stereo not given)	i	55	i	i	i	i
Cc1ccc2cc(S(=O)(=O)NCCCN3CCOCC3)ccc2c1	i	i	18.8	i	i	i
CCC(C)N(CCNC(=O)CC1Oc2ccc(C)cc2NC1=O)C1CCCCC1 (stereo not given)	i	101	i	i	i	i
CCN(CC)CCOC(=O)c1c(C)oc2ccc(OC)cc12	i	25.4	i	i	i	i
C/C(CC(=O)Nc1ccc(OCc2ccccc2)cc1)=N\NC(=O)C(=O)Nc1ccc(C)c(Cl)c1	i	i	i	i	i	i
CC1(C)CC[C@]2(C(=O)O)CC[C@]3(C)C(=CC[C@@H]4[C@@]5(C)CC[C@H](O[C@@H]6O[C@H](C(=O)O)[C@@H](O)[C@H](O[C@@H]7OC[C@H](O)[C@H](O)[C@H]7O)[C@H]6O)C(C)(C)[C@@H]5CC[C@]43C)[C@@H]2C1	i	i	i	i	24.3	i
Cc1ccc2nc(N(CCCN(C)C)C(=O)c3ccco3)sc2c1	i	i	i	i	i	i
Cc1cc(C)n(S(=O)(=O)c2ccc(C(C)(C)C)cc2)n1	i	55	i	i	i	i
COc1ccc2oc3cc(NCCN(C)C)ccc3c(=O)c2c1	i	i	i	i	i	i
c1ccc(-c2csc(-n3cnnn3)n2)cc1	i	i	i	i	29.6	i
Cc1nc(C)c(C(=O)OCC(=O)Nc2ccc(C)c(C)c2)s1	i	i	i	i	i	i
O=C(Cc1c(O)c2ccccc2[nH]c1=O)OC1CCCCC1	i	i	i	i	24.5	i

Source: PubChem BioAssay (The Scripps Research Institute Molecular Screening Center)
